LANA-H2B inh = blockers of LANA interaction with H2A/H2B – biochemical, FP readout, HTS, primary screen; Protein LANA1 (Human herpesvirus 8 type P (isolate GK18)), Q9QR71; cell-free LANA-H2A/H2B peptide, fluorescence polarization; inhibition, % (no concentration beside the values); 320,000 tested, 0.6% active; in the data active = inhibition mostly above about 10%, no sharp cut-off; inactive = mostly below about 6.7%
PRMT1 inh = PRMT1 methyltransferase inhibitors, primary screen, biochemical, fluorescence polarization. recombinant PRMT1, activity-based probe fluorescence polarization. inhibition, % at 2.79 µM. 370,000 tested, 1.3% active;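 active = inhibition above about 21% made by adding two undisclosed values, limit read from the data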
ALR inh = inhibitors of human ALR sulfhydryl oxidase, primary screen, biochemical, H2O2 detection, HRP-luminol luminescence, single point; AID 485317, 2010; inhibition, % (test concentration not listed); FAD-linked sulfhydryl oxidase ALR (Homo sapiens), P55789; 290,000 tested, 3.8% active; purified ALR, DTT oxidation;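 active = mean replicate inhibition above about 79%, with every replicate also reaching it, limit read from the data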
Rtt109 Vps75 = inhibitors of C. albicans Rtt109/Vps75 HAT, primary screen, biochemical, ThioGlo CoA-SH fluorescence, plate reader. Histone acetyltransferase RTT109 (Candida albicans (strain SC5314 / ATCC MYA-2876)), …. purified Rtt109/Vps75, 4 h. inhibition, % at 34.9 µM. 330,000 tested, 0.16% active;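 active = inhibition of at least 50% in every replicate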
ABHD5-PLIN5 inh = ABHD5-PLIN5 interaction inhibitors, primary screen, cell lysate, split luciferase complementation, luminescence. inhibition, % at 4 µM. Perilipin-5 (Homo sapiens) + 1-acylglycerol-3-phosphate O-acyltransferase ABHD5 (Homo …. Split G. princeps luciferase complementation, 4 h. AID 602281, 2012. 360,000 tested, 0.78% active;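 active = inhibition above the mean inhibition across every tested compound plus 3 SD, cut at about 22% in these data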;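 also: 0% = DMSO only wells and the 100% control is not disclosed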
rCAG binder = binders of r(CAG) RNA repeats, primary screen, biochemical, fluorescence | AID 651821, 2012 | r(CAG) RNA repeat, TO-PRO-1 dye displacement fluorescence | inhibition, % at 3 µM | 370,000 tested, 1.3% active;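 active = inhibition above the plate cutoff, the mean of all test compounds on that plate plus 3 SD, cut at about 35% in these data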;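 also: 0% = DMSO alone and 100% = 100 µM mitoxantrone as full dye displacement; higher means more dye released from RNA so lower well fluorescence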
rCAG binder conf = small molecules binding CAG repeat RNA – biochemical, fluorescence, confirmation; shares compounds with rCAG binder; inhibition, % at 3 µM; AID 652065, 2013; 4,300 tested, 70% active; r(CAG) RNA repeat, TO-PRO-1 dye displacement fluorescence;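 active = inhibition above a per-plate cutoff, the mean inhibition of sample wells plus 3 SD, cut at about 35% in these data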;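 also: loss of TO-PRO-1 fluorescence as compound displaces dye from 1x1 AA loop RNA; 0% = DMSO only wells and 100% = 100 µM mitoxantrone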
DNA CAG counter = displacement of TO-PRO-1 from CAG DNA duplex, counter-screen for rCAG RNA repeat binder project, biochemical, fluorescence, TO-PRO-1 dye, d(CAG) DNA oligo; shares compounds with rCAG binder; AID 652068, 2013; d(CAG) DNA oligo TO-PRO-1 dye displacement; 4,300 tested, 94% active; inhibition, % at 3 µM;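 active = inhibition above its plate's cutoff, the mean test-well inhibition plus 3 SD, cut at about 4.8% in these data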;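 also: 0% = DNA dye mix with DMSO and 100% = 100 µM mitoxantrone; hits displace the dye from DNA and so lower well fluorescence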
Active calls of the source: *; x = no result given. In the library only some 5.9% were active in any assay of this set; here they are far more common.

SMILES	LANA-H2B inh	PRMT1 inh	ALR inh	Rtt109 Vps75	ABHD5-PLIN5 inh	rCAG binder	rCAG binder conf	DNA CAG counter
Cc1cc(C)c(NC(=O)COC(=O)CSc2ccc(Br)cc2C)c(C)c1	-2	4	-2	-5	-3	2	x	x
CCCCC[C@@H]1C=C(C(=O)O)[C@H](c2ccc(Cl)cc2)N1S(=O)(=O)c1ccc(C)cc1	x	-1	x	12	1	79*	64*	28*
COc1cc(C(=O)OCC(=O)Nc2cc(S(=O)(=O)N3CCOCC3)ccc2C)ccc1OCC(C)C	-3	0	3	-7	0	4	x	x
O=C1/C(=C/c2cccc(F)c2)SC(=S)N1NS(=O)(=O)c1ccccc1	0	19	3	-13	-22	62*	65*	17*
COc1ccc(O)c(C(=O)c2cc(SCC(=O)O)c3nc4sc5c(c4c(=O)n3c2)CCCC5)c1	-2	4	4	7	-5	42*	89*	63*
O=C(O)c1cccc(NC(=O)c2cc(NC(=O)c3ccccc3)cc(NC(=O)c3ccccc3)c2)c1	1	4	4	-7	5	66*	60*	24*
COC(=O)C1=C(C)N(C)C(=NCc2cc(OC)c(OC)c(OC)c2)NC1c1ccc(Cl)cc1 (stereo not drawn)	x	-4	x	x	x	9	x	x
O=C(O)C1=CC[C@@H](c2ccc(Cl)cc2)N(S(=O)(=O)c2ccc(Cl)cc2)[C@H]1c1ccc(Br)cc1	x	5	x	-5	2	85*	88*	58*
CS(=O)(=O)N(CC(=O)Nc1ccccc1C(=O)NCCc1ccccc1)c1ccc2c(c1)OCCO2	-4	1	-3	7	4	3	x	x
COc1ccc([C@@H]2CC=C(C(=O)O)[C@H](c3ccc(Br)cc3)N2S(=O)(=O)c2ccc(C)cc2)cc1OC	x	-2	4	4	0	47*	43*	14*
COC(=O)[C@]12CCCCC=C1N(CCC1=CCCCC1)C(=O)[C@H](CC(=O)N1CCC(c3ccccc3)CC1)C2	x	-1	x	x	-7	7	x	x
COc1ccc2[nH]c3c4c(ccc3c2c1)C(=O)C=CC4=O	x	20	x	-2	13	44*	19	15*
CCCn1c(SC(C)C(=O)NC2CCCC(C)C2C)n[nH]c1=O (stereo not drawn)	x	1	x	x	-7	-1	x	x
Cc1ccc(C)c(S(=O)(=O)Nc2ccccc2C(=O)Nc2ccc(S(=O)(=O)Nc3ncccn3)cc2)c1	-9	-2	1	10	4	77*	51*	18*
COC(=O)c1ccc2nc(-c3ccc(F)cc3)c(Cc3cccc(F)c3)n2c1	x	1	x	x	-7	5	x	x
COc1cc(-c2cnc3c(NC=O)cc(-c4ccsc4)cn23)cc(OC)c1OC	x	8	x	x	3	11	x	x
COc1cc(/C=C2/S/C(=N/S(=O)(=O)c3ccccc3)NC2=O)c([N+](=O)[O-])cc1OC	0	33*	x	-4	2	78*	77*	41*
COc1ncc(-c2cc(C(C)=O)c3n(c2=O)CCC3)c(OC)n1	x	0	x	x	x	2	x	x
CCOc1ccc(NC(=O)/C(C=Nc2ccccc2)=C(\C)O)cc1	-3	5	x	3	0	3	x	x
Cc1nc2ccc(C(=O)Nc3ccc(N(C)C)cc3)cc2s1	2	-2	99*	2	3	-1	x	x
COc1cccc(-c2nn(-c3ccccc3)cc2/C=C(/NC(=O)c2ccccc2)C(=O)O)c1	-1	-9	5	-2	4	38*	38*	9.2*
Cc1nc2ccc(NC(=O)c3cc(Cl)ccc3F)cc2c(=O)[nH]1	x	-3	x	x	x	1	x	x
CCOc1cc(/C=C2/SC(=O)N(CC(=O)N3CCc4ccccc4C3)C2=O)ccc1OCC(=O)O	-4	0	4	28	15	57*	60*	21*
CC(C)(C)c1ccc(C(=O)N2CCOC23CCCCC3)cc1	x	2	x	x	3	-1	x	x
Cc1cc(C(F)(F)F)c(C#N)c(SCC(=O)Nc2nc3cc(Br)ccc3s2)n1	-4	-2	0	4	1	5	x	x
SMILES	LANA-H2B inh	PRMT1 inh	ALR inh	Rtt109 Vps75	ABHD5-PLIN5 inh	rCAG binder	rCAG binder conf	DNA CAG counter
Cc1ccc(Sc2ncccc2C(=O)NCc2cc([N+](=O)[O-])ccc2O)cc1C	-1	-2	89*	13	8	35*	22	5.3*
CC1(C)CC(=O)C=C(NNC(=O)c2cccnc2)C1	2	0	10	x	3	-6	x	x
CCC1Sc2ccc(S(=O)(=O)CCC(=O)Nc3c(Cl)cc(OC)cc3OC)cc2NC1=O (stereo not drawn)	3	-5	-22	0	7	9	x	x
Cc1ccc(CN2CCCCC(NC(=O)c3c(F)cccc3F)C2=O)cc1 (stereo not drawn)	x	-2	x	x	x	2	x	x
CC1CCN(c2ccc(C(=O)O)cc2NS(=O)(=O)c2cccc3cccnc23)CC1	x	2	x	x	x	36*	30	7.2*
C=CCN1[C@H](C)COc2cccc(N3CCSCC3)c2S1(=O)=O	x	-4	x	x	x	-1	x	x
Cc1ccc(C(=O)Nc2ccc(C(=O)O)cc2NC(=O)c2ccc(C)cc2)cc1	1	-4	9	-9	0	21	x	x
Cc1c(OC(C(=O)O)c2ccccc2)ccc2c(-c3ccccc3)cc(=O)oc12 (stereo not drawn)	4	2	14	7	-1	37*	38*	9.0*
Cc1ccc(S(=O)(=O)N2[C@@H](c3ccc(F)cc3)C(C(=O)O)=CC[C@H]2c2ccc(C(C)C)cc2)cc1	0	4	65	15	0	82*	80*	44*
O=C(CCN1C(=O)/C(=C\C=C\c2ccccc2)SC1=S)Nc1ccc(C(=O)O)cc1	-3	3	-1	-4	14	46*	78*	43*
O=[N+]([O-])c1cccc(-c2cc(-c3cc(Br)ccc3O)[nH]n2)c1	-1	4	-4	-3	-6	37*	27	16*
CCN(Cc1ccccc1)S(=O)(=O)c1ccc(C(=O)Nc2nnc(C3CC3)o2)cc1	2	2	12	1	-6	45*	36*	12*
COC(=O)c1ccc(Cn2ccc3ccc(-c4ccc5ccn(Cc6ccccc6)c5c4)cc32)cc1	x	-1	x	x	x	13	x	x

High-throughput results from PubChem BioAssay.
